Reference: paper PMC4336329 (PLoS ONE, 2015)
In all, about 310,000 compounds went through this assay and about 14,000 (4.5%) showed an effect of 50% or more. Effects have a minus sign here. The list comes from a sample in which strong results are over-represented; it also holds similar structures and randomly drawn compounds.
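Note: peak tail current of the secondary pulse compared with the same well before compound.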

The compounds below were run against human ether-à-go-go-related gene (hERG) potassium channel (human, UniProt Q12809) (assay: primary screen, population patch clamp on CHO cells stably expressing hERG; higher = less effect of the substance).
human ether-à-go-go-related gene (hERG) potassium channel, sequence (Q12809 whole entry, looked up): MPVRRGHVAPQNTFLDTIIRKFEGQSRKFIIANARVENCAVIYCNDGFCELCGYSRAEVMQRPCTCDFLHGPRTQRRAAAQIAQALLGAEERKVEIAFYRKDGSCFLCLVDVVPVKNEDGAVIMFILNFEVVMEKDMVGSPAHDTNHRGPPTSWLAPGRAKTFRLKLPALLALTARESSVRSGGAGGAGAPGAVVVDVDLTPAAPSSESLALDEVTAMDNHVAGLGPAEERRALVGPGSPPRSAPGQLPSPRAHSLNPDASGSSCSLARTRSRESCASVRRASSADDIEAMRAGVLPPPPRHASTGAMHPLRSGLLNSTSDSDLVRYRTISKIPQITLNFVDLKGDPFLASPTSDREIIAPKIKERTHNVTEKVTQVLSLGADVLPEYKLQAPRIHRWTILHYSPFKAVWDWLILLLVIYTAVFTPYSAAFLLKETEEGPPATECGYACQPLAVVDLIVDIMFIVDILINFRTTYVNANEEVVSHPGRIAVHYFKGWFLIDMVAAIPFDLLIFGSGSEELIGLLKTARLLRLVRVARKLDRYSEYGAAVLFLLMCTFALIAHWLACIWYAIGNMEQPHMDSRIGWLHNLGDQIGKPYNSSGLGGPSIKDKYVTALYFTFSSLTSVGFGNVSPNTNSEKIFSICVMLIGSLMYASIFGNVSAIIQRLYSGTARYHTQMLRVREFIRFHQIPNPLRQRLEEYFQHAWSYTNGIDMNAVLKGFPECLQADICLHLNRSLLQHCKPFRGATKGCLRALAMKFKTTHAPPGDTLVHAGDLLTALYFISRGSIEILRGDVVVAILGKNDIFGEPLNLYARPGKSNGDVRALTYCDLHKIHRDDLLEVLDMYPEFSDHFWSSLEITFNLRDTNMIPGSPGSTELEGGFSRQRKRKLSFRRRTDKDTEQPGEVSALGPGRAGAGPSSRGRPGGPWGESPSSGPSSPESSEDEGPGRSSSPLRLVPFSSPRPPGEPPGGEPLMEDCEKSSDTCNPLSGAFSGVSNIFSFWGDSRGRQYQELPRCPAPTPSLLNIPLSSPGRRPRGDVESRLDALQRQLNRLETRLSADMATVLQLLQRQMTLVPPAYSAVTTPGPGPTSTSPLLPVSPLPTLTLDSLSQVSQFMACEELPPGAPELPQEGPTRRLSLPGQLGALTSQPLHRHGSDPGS
In the case of `Cc1cccc(NC(=O)c2c(C)nc3ccccn23)c1`, the “hERG current change (%, negative = inhibition) at 10uM” value is reported as -0.935%.
`CCN(CC)CCCNC(=S)Nc1ccc(Br)cc1` was tested, and the “hERG current change (%, negative = inhibition) at 10uM” value was -53.2%.
`Cl.O=C(O)C1CCN(Cc2ccccn2)CC1` was tested, and the “hERG current change (%, negative = inhibition) at 10uM” value was 16.2%.
In the case of `O=C(Cc1ccccc1[N+](=O)[O-])NCc1ccncc1`, the “hERG current change (%, negative = inhibition) at 10uM” value is reported as 6.57%.
For `Cc1csc(NC(=O)c2ccccc2)n1`, the “hERG current change (%, negative = inhibition) at 10uM” value was 16.8%.
In the case of `COc1cccc(OC)c1C(=O)Nc1cccc(-n2cnnn2)c1`, the “hERG current change (%, negative = inhibition) at 10uM” value is reported as 15.7%.
With `CCCC1=Nc2cc(C(=O)NCCN3CCCC3)ccc2Sc2ccccc21` the “hERG current change (%, negative = inhibition) at 10uM” value was -21.2%.
For `Cc1cc(=O)[nH]c(SCC(=O)Nc2ccc(C(=O)O)cc2)n1`, the “hERG current change (%, negative = inhibition) at 10uM” value was 5.37%.
With `O=C(C[n+]1cc(-c2ccccc2)n2c1CCC2)c1cccs1.[Br-]` the “hERG current change (%, negative = inhibition) at 10uM” value was -3.31%.
`CCN(CC)CCN(C(=O)/C=C/c1cccs1)c1nc2ccc(C)cc2s1.Cl` was tested, and the “hERG current change (%, negative = inhibition) at 10uM” value was -10.8%.
For `CC(NS(=O)(=O)c1ccc(Cl)cc1)C(=O)NCCC1=CCCCC1` (stereo not drawn), the “hERG current change (%, negative = inhibition) at 10uM” value was -5.41%.
In the case of `CCOc1cc(/C=C/c2nc3ccccc3c(=O)[nH]2)ccc1O`, the “hERG current change (%, negative = inhibition) at 10uM” value is reported as 13.4%.
`CN1CCN(C(c2cccnc2)c2ccc3cccnc3c2O)CC1` (stereo not drawn) was tested, and the “hERG current change (%, negative = inhibition) at 10uM” value was -4.29%.
In the case of `CNC(=O)COC(=O)c1cccc(S(=O)(=O)N2CCN(c3ccc(F)cc3)CC2)c1`, the “hERG current change (%, negative = inhibition) at 10uM” value is reported as -0.232%.
With `Cc1ccc(C)n1CCN1CCN(C(=O)c2ccc(Cl)cc2)CC1` the “hERG current change (%, negative = inhibition) at 10uM” value was -50.3%.
In the case of `COc1cc(-c2nnc(SC/C=C/c3ccccc3)n2N)cc(OC)c1OC`, the “hERG current change (%, negative = inhibition) at 10uM” value is reported as -3.66%.
For `Cc1nc(SCC(=O)N2CCCCC2)c2c(C)c(C)sc2n1`, the “hERG current change (%, negative = inhibition) at 10uM” value was -11.7%.
With `CCOc1ccc(/C=C/C(=O)N(CC)CC(=O)NCc2cccs2)cc1OC` the “hERG current change (%, negative = inhibition) at 10uM” value was -28.3%.
With `CN1C(=O)c2ccccc2Sc2ccc(NC(=O)N3CCOCC3)cc21` the “hERG current change (%, negative = inhibition) at 10uM” value was -7.88%.
In the case of `C#CCOCCOCCOCCNc1nc(N2CCN(C(=O)CCCCCCCCCCNC(=O)Cn3cc(C[C@@H](C)O)nn3)CC2)nc(N2CCN(C(=O)CCCCCCCCCCNC(=O)[C@H](CCCCN)n3cc(CCCC(=O)O)nn3)CC2)n1`, the “hERG current change (%, negative = inhibition) at 10uM” value is reported as -1.72%.
In the case of `COc1ccccc1C(=O)Oc1ccc(N2C(=O)CCC2=O)cc1`, the “hERG current change (%, negative = inhibition) at 10uM” value is reported as -0.543%.
For `Cc1cc(-n2c(C)cc(C(=O)CSc3nncn3C(C)C)c2C)no1`, the “hERG current change (%, negative = inhibition) at 10uM” value was 9.21%.
For `CNC(=O)c1ccccc1NC(=O)c1cccc(S(=O)(=O)N2CCCCC2)c1`, the “hERG current change (%, negative = inhibition) at 10uM” value was -51.1%.
In the case of `O=C1c2ccccc2C(=O)N1CNc1ccccc1`, the “hERG current change (%, negative = inhibition) at 10uM” value is reported as 18.7%.
In the case of `O=C(O)C(=O)O.O=C(c1cccs1)N1CCN(Cc2cccc([N+](=O)[O-])c2)CC1`, the “hERG current change (%, negative = inhibition) at 10uM” value is reported as -33.1%.
In the case of `COc1ccc(NS(=O)(=O)c2ccc(N3CCOCC3)c(NC(=O)c3ccc(OC)cc3)c2)cc1`, the “hERG current change (%, negative = inhibition) at 10uM” value is reported as -1.38%.
`COc1cc([N+](=O)[O-])ccc1NC(=O)CN(C)C` was tested, and the “hERG current change (%, negative = inhibition) at 10uM” value was -15.9%.
With `COc1cccc(NC(=O)c2cc3c(=O)n4ccccc4nc3n(CC(C)C)c2=N)c1` the “hERG current change (%, negative = inhibition) at 10uM” value was -82%.
For `COc1ccc(CN(CC(=O)NCc2ccccc2)C(=O)CCC(=O)Nc2ccccn2)cc1`, the “hERG current change (%, negative = inhibition) at 10uM” value was -21.1%.
With `Cc1ccc(-c2csc(NC(=O)C[n+]3cc(-c4ccc(C)cc4)n4c3CCC4)n2)cc1.[Cl-]` the “hERG current change (%, negative = inhibition) at 10uM” value was -72.5%.
With `COc1cccc(C(=O)N(CN2CCCC2=O)c2cccc(Cl)c2)c1` the “hERG current change (%, negative = inhibition) at 10uM” value was -25.4%.
With `O=C(CN(Cc1ccccc1)C(=O)c1csnn1)NCCc1ccccc1` the “hERG current change (%, negative = inhibition) at 10uM” value was -18.9%.
With `O=C(O)COc1ccccc1/C=N/NC(=O)c1ccc2c(c1)OCCO2` the “hERG current change (%, negative = inhibition) at 10uM” value was -2.93%.
In the case of `CC(=O)c1c(N2CCN(c3ccccn3)CC2)nc(=S)n(-c2ccccc2)c1C`, the “hERG current change (%, negative = inhibition) at 10uM” value is reported as -32.3%.
For `O=C(C1=C[C@H](c2coc3ccccc3c2=O)C[C@H](OCc2ccc(CO)cc2)O1)N1CCN(Cc2ccc3c(c2)OCO3)CC1`, the “hERG current change (%, negative = inhibition) at 10uM” value was -57.2%.
`O=C(O)C(=O)O.c1ccc2c(OCCCN3CCCCCC3)cccc2c1` was tested, and the “hERG current change (%, negative = inhibition) at 10uM” value was -65.8%.
For `OCC1CCCN(C(=S)NCCc2ccccc2)C1` (stereo not drawn), the “hERG current change (%, negative = inhibition) at 10uM” value was 0.885%.
For `Cc1oc(C2CC2)cc1C(=O)O`, the “hERG current change (%, negative = inhibition) at 10uM” value was -9.52%.
In the case of `O=C(c1ccc(Cl)cc1)C1CCCN(Cc2cccc3ncccc23)C1` (stereo not drawn), the “hERG current change (%, negative = inhibition) at 10uM” value is reported as -52.1%.
With `COc1cccc(OCCn2cc(C=O)c3ccccc32)c1` the “hERG current change (%, negative = inhibition) at 10uM” value was 15.2%.
`C#CCOCCOCCOCCNc1nc(N2CCN(C(=O)C(Cc3ccc(O)cc3)n3cc(C(N)C(C)CC)nn3)CC2)nc(N2CCN(C(=O)C(Cc3ccc(O)cc3)n3cc(C(N)C(C)CC)nn3)CC2)n1.Cl` (stereo not drawn) was tested, and the “hERG current change (%, negative = inhibition) at 10uM” value was -13.3%.
For `O=C(COc1ccccc1C(=O)NCC1CCCO1)Nc1ccc(Cl)cc1Cl` (stereo not drawn), the “hERG current change (%, negative = inhibition) at 10uM” value was -14%.
In the case of `Cc1cc(C(C)(C)C)cc(C)c1C(=O)O`, the “hERG current change (%, negative = inhibition) at 10uM” value is reported as 0.0126%.
`COc1ccc(-c2nnc(NC(=O)C3CCCN3S(=O)(=O)c3cccs3)o2)cc1` (stereo not drawn) was tested, and the “hERG current change (%, negative = inhibition) at 10uM” value was -3.47%.
With `O=C(Nc1ccc2c(c1)OCO2)N1CCN(c2ccccc2Cl)CC1` the “hERG current change (%, negative = inhibition) at 10uM” value was -32.3%.
For `Cc1occc1-c1nnc(SCC(=O)Nc2ccc3c(c2)OCO3)n1CC1CCCO1` (stereo not drawn), the “hERG current change (%, negative = inhibition) at 10uM” value was -2.13%.
With `CCN(c1ccccc1)S(=O)(=O)c1ccc(C(=O)N(C)CCc2ccc(OC)c(OC)c2)cc1` the “hERG current change (%, negative = inhibition) at 10uM” value was -13.8%.
For `COc1ccc(/C=N/NC(=O)c2ccc(C)cc2)cc1CN1CCN(c2ccc(F)cc2)CC1`, the “hERG current change (%, negative = inhibition) at 10uM” value was -69.8%.
With `Cc1ccc(-n2cc(-c3ccccc3)c3c(N4CCN(C)CC4)ncnc32)cc1` the “hERG current change (%, negative = inhibition) at 10uM” value was -9.95%.
With `CCCOC(=O)c1ccc(NC(=O)C(=O)NCC2CCCO2)cc1` (stereo not drawn) the “hERG current change (%, negative = inhibition) at 10uM” value was 4.7%.
`CCC(C)Sc1nc2c(c(=O)[nH]c(=O)n2C)n1Cc1ccc(Cl)cc1` (stereo not drawn) was tested, and the “hERG current change (%, negative = inhibition) at 10uM” value was 1.92%.
`CCOc1cc(/C=N/NC(=O)CN2CCCCC2)ccc1OCc1cccc(Cl)c1` was tested, and the “hERG current change (%, negative = inhibition) at 10uM” value was -45.3%.
With `COc1nnc(-c2ccc(C)c(S(=O)(=O)NC(C)(C)CO)c2)c2ccccc12` the “hERG current change (%, negative = inhibition) at 10uM” value was -15.9%.
`N#C/C(=C\c1ccc(OC(F)F)cc1)C(=O)N1CCCCC1` was tested, and the “hERG current change (%, negative = inhibition) at 10uM” value was -21.8%.
With `CCN(c1ccccc1)S(=O)(=O)c1cccc(C(=O)NCC(c2cccs2)N(C)C)c1` (stereo not drawn) the “hERG current change (%, negative = inhibition) at 10uM” value was -48.6%.
`O=C(NCCCN1CCOCC1)C1CC(=O)N(c2ccccc2)C1` (stereo not drawn) was tested, and the “hERG current change (%, negative = inhibition) at 10uM” value was 12.1%.
For `Cc1cc(C(=O)c2ccc3ccccc3c2)c(C)o1`, the “hERG current change (%, negative = inhibition) at 10uM” value was 2.09%.
